Measurements as given in PubChem BioAssay.
The source made the active and inactive calls.

Experiment: splicing luciferase reporter signal modulators, primary screen, spliceosome inhibition project, cell-based, HEK293, splice +/- reporter (AID 1101);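 also: HEK293 cells carrying a splicing-competent luciferase reporter gene; test concentration not given here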
Settings: luminescence, 24 h, higher = more signal, called active from +8 up or from −8 down

z-score, inactive:
O=C1C[C@@H](O)[C@@H](O)[C@@H]2[C@@H]3C(=O)N(c4ccc(F)cc4F)C(=O)[C@@H]3CC[C@H]12 0.759
Cc1cc(C)c(-c2cc([C@H](C)ON=C[C@@H](C)[C@H](OCc3ccccc3)C(C)C)on2)c(C)c1 -0.34
CCN1C(=O)[C@H]2[C@H]3[C@H](O)[C@H](O)CC(=NOCC=C(C)CCC=C(C)C)[C@@H]3CC[C@H]2C1=O 0.486
CC(CCC(=O)OC[C@H]1O[C@H](C#Cc2ccccc2)C=C[C@@H]1Oc1ccc(C)cc1)=NOC[C@@H](C)[C@H](OCc1ccccc1)C(C)C 0.371
CCOC(=O)CCN1C(=O)[C@H]2[C@H]3[C@H](O)[C@H](O)CC(=NO[C@@H]4O[C@H](CO)[C@@H](O)[C@H](O)[C@H]4O)[C@H]3CC[C@H]2C1=O -0.265
CC1(C)O[C@H]2OC([C@H](O)CON3C(=O)c4ccccc4C3=O)[C@H](O)[C@H]2O1 (stereo partly specified) 0.105
CC(CCN1CCc2nc(-c3ccccc3)c(-c3ccccc3)cc2C1)=NO[C@H](C)c1cn([C@H](CO)Cc2ccccc2)nn1 -0.534
CON=C(C)CCN1CCCc2nc(C)c(C)cc21 0.205
CC(=O)OC[C@H]1O[C@@H](ON=C(C)CCC(=O)OC[C@H]2O[C@H](C#Cc3ccccc3)C=C[C@@H]2Oc2ccc(C)cc2)[C@H](OC(C)=O)[C@@H](OC(C)=O)[C@@H]1OC(C)=O -0.188
CCN1C(=O)[C@H]2[C@H]3[C@H](O)[C@H](O)CC(=NO[C@H](C)c4cn([C@H](CO)Cc5ccccc5)nn4)[C@@H]3CC[C@H]2C1=O -0.05
CC(=O)OC[C@H]1O[C@@H](ON=C(C)C)[C@H](OC(C)=O)[C@@H](OC(C)=O)[C@@H]1OC(C)=O 0.851
CC(C)CON=C1C[C@@H](O)[C@@H](O)[C@@H]2[C@@H]3C(=O)N(c4ccc(F)cc4F)C(=O)[C@@H]3CC[C@@H]12 -0.817
C=C(C)C(=O)OC[C@H]1CN2[C@@H](CC[C@@H](C)[C@@H]2c2ccc(Br)cc2)C(=O)O1 -0.286
CC(CCN1CCCc2nc(C)c(C)cc21)=NOC[C@@H](O)COCc1ccco1 0.58
O=C1C=C[C@@H](O)[C@@H]2[C@@H]3C(=O)N(Cc4ccc5c(c4)OCO5)C(=O)[C@@H]3CC[C@@H]12 -0.5
CC(C)(C)N1C(=O)[C@H]2[C@H]3[C@H](O)[C@H](O)CC(=NOC[C@@H](O)COCc4ccco4)[C@@H]3CC[C@H]2C1=O 0.369
C=CC[C@@H]1C=CC(ON=C(C)C)[C@@H](CO)O1 (stereo partly specified) 0.304
CCC1=NOC(CCC2CC(OC(=O)NCc3cccc4c3OCO4)CC3(CCCC(COC(=O)NCCc4ccc(Cl)cc4)O3)O2)C1 (stereo unspecified) 0.116
C#CCCCON=C1C[C@@H](O)[C@@H](O)[C@@H]2[C@@H]3C(=O)N(C4CCCCC4)C(=O)[C@@H]3CC[C@@H]12 0.466
CC(=O)OC[C@H]1O[C@H](CC=NOC[C@@H](O)COCc2ccco2)C=C[C@@H]1OC(C)=O -0.0391
CC(C)=NOC(C)CN1CCCc2nc(C)c(C)cc21 (stereo unspecified) 0.484
CCOC(=O)[C@H](Cc1ccccc1)NC(=O)CCC1CC(OC(=O)NCc2cccc3ccccc23)CC2(CCCC(COC(=O)NCC3CCCCC3)O2)O1 (stereo partly specified) -0.815
O=C1C[C@H](c2ccccc2)[C@H](c2ccc(Br)cc2)O1 -0.823
COC(=O)[C@H](C)NC(=O)CCC1CC(OC(=O)NCCc2ccc(F)cc2)CC2(CCCC(COC(=O)NCC3CCCCC3)O2)O1 (stereo partly specified) -0.863
CN1CCc2nc(-c3ccccc3)c(-c3ccccc3)cc2C1 0.0199
CC#CCOCCC=C1c2ccccc2[C@@H](OC)[C@@H]1C 0.478
C#CCCCON=C1C[C@@H](O)[C@@H](O)[C@@H]2[C@@H]3C(=O)N(C[C@@H]4CCCO4)C(=O)[C@@H]3CC[C@H]12 0.44
O=C1[C@H]2[C@H]3[C@H](O)[C@H](O)CC(=NO[C@@H]4O[C@H](CO)[C@@H](O)[C@H](O)[C@H]4O)[C@H]3CC[C@H]2C(=O)N1c1ccc(F)cc1F 0.324
CCCNC(=O)OC[C@H]1O[C@H](CCON=C2C[C@@H](O)[C@@H](O)[C@@H]3[C@@H]4C(=O)N(CC)C(=O)[C@@H]4CC[C@@H]23)C=C[C@@H]1Oc1ccc(OC)cc1 0.264
CC(C)=CCCC(C)=CCON=C1C[C@@H](O)[C@@H](O)[C@@H]2[C@@H]3C(=O)N(c4cccc(Oc5ccccc5)c4)C(=O)[C@@H]3CC[C@H]12 0.467
COc1ccc(OC[C@@H](CO)OC)cc1 1.18
COc1ccc(OC[C@H]2CN3[C@@H](CC[C@@H](C)[C@@H]3c3ccc(Br)cc3)C(=O)O2)cc1 -0.319
Cc1ccc(S(=O)(=O)N[C@@H]2COC(=O)CC=C[C@@H](C)[C@H](NS(=O)(=O)c3ccc(C)cc3)COC(=O)[C@H](C)NC(=O)CC=C[C@H]2C)cc1 -0.294
CC(C)CON=C1C[C@@H](O)[C@@H](O)[C@@H]2[C@@H]3C(=O)N(C(C)(C)C)C(=O)[C@@H]3CC[C@@H]12 -1.15
CCOC(=O)CCN1C(=O)[C@H]2[C@H]3[C@H](O)[C@H](O)CC(=O)[C@@H]3CC[C@H]2C1=O 0.283
CCOC(=O)[C@H](CC(C)C)NC(=O)CCC1CC(OC(=O)NCc2ccc3c(c2)OCO3)CC2(CCCC(COC(=O)NCCC(C)C)O2)O1 (stereo partly specified) -0.748
